Assay outcomes deposited in PubChem by National Center for Advancing Translational Sciences (NCATS).
MARV entry inh – qHTS for inhibitors of binding or entry into cells for Marburg Virus; Marburg virus pseudotyped entry inhibition, cell reporter; Potency, µM (top dose mostly 37.8 µM), most hits filed as inhibitors; 300,000 compounds, 1.8% hits; calls by dose curve; tested in HEK293 cells
Shiga toxin inh – A qHTS for Small Molecule Inhibitors of Shiga Toxin | 290,000 compounds, 9.2% hits | inhibition, % at 38.7 µM | Vero cells, Shiga toxin protein synthesis inhibition reporter; in the data active = inhibition mostly above about 28%, no sharp cut-off; inactive = mostly below about 43%
Lassa entry inh – qHTS for Inhibitors of binding or entry into cells for Lassa Virus; Lassa virus pseudotype entry inhibition, cell reporter; Potency, µM (titrated, usually from 37.9 µM), actives largely listed as inhibitors; 300,000 compounds, 1.2% hits; AID 540256, 2011; calls by dose curve; tested in HEK293 cells; note: nearly all actives have a fitted effect of over 50% in size
Cycloheximide cs – Cycloheximide Counterscreen for Small Molecule Inhibitors of Shiga Toxin | cell reporter, cycloheximide protein synthesis inhibition counterscreen | max response, % | 300,000 compounds, 12% hits; in the data active = max response mostly above about 13%, no sharp cut-off; inactive = mostly below about 14%; note: read at 38.3 µM for the half of the compounds with a filed dose
Large screens that a line does not name were inactive. The list is not random: actives were taken first. Their share in the collection is about 12%.

O=C(NNC(=O)c1ccco1)c1ccccc1	Cycloheximide cs 19
CC1CCN(C(=S)c2ccc(N(C)C)cc2)CC1	MARV entry inh inconclusive, Shiga toxin inh 62
CCc1nc(SCc2ccccn2)[nH]c(=O)c1C	none
O=C(Nc1nc(-c2nc3ccccc3s2)cs1)C1COc2ccccc2O1 (stereo not given)	Shiga toxin inh 68.4, Cycloheximide cs 23.4 (no result: MARV entry inh, Lassa entry inh)
COc1cc(SC)ccc1C(=O)Nc1ccccc1C#N	Shiga toxin inh 91.3, Lassa entry inh inconclusive, Cycloheximide cs 37.0
CNC(=O)c1[nH]cnc1C(=O)NCC(=O)OCc1ccccc1	none (no result: MARV entry inh, Lassa entry inh)
CCOC(=O)Cn1c(=O)n(C2CCCCC2)c2nc(-c3ccccc3Cl)nc(C(N)=O)c21	none (no result: MARV entry inh, Shiga toxin inh, Cycloheximide cs)
CCc1cc2c(=O)c(-c3ccc4c(c3)OCCO4)coc2cc1OS(C)(=O)=O	MARV entry inh 5.62µM, Shiga toxin inh 78.7, Lassa entry inh inconclusive, Cycloheximide cs 42.2
CCOCC(=O)Nc1ccc([N+](=O)[O-])cc1C	none
CCOc1ccc(Br)cc1S(=O)(=O)NC(=O)c1ccccc1	none
O=C(CSc1nc(N2CCOCC2)nc(N2CCOCC2)n1)Nc1cccc(C(F)(F)F)c1	none
COC(=O)c1c(NC(C)=O)sc2c1CCCCC2	none
Cc1ccc(N/C=C2\CCCCC2=O)c(C)c1	none
CN(C)c1ccc(C(=S)N2CCN(c3ccc([N+](=O)[O-])cc3)CC2)cc1	Lassa entry inh inconclusive
COc1ccccc1OCC(=O)N1CCN(C(=O)c2ccco2)CC1	none
Clc1ccc(/C=N/NC(=Nc2ccccc2)c2ccccn2)c(Cl)c1	Shiga toxin inh 124, Cycloheximide cs 41
CCOC(=O)c1c(C)[nH]c(C)c1S(=O)(=O)N1CCC(C(=O)NCc2ccccc2)CC1	none (no result: MARV entry inh, Shiga toxin inh, Cycloheximide cs)
CCOc1ccccc1C1CC(=O)NC(C)=C1C(=O)OCc1ccc(C)cc1 (stereo not given)	none (no result: Shiga toxin inh, Cycloheximide cs)
O=C(O)CCc1ccc(-c2cccs2)o1	none
c1ccc2c(c1)NC1(CCCCCC1)n1c-2nc2ccccc21	Shiga toxin inh 77, Cycloheximide cs 34
CNC(=S)Nc1ccc(-c2nc3ccc(C)cc3s2)cc1	MARV entry inh inconclusive, Shiga toxin inh 95.1, Lassa entry inh inconclusive, Cycloheximide cs 30.1
C=CCC(C(=O)OC)(C(=O)OC)c1ccccc1[N+](=O)[O-]	none
O=C(CN1CCN(c2ccc(O)cc2)CC1)NC(=O)NCc1ccco1	none
Cc1cc(NC(=O)c2ccco2)ncc1NC(=O)Cc1ccccc1	Cycloheximide cs 19
Cc1ccc(CNC(=O)c2cccc(NC(=O)N3CCSc4ncccc43)c2)cc1	none (no result: MARV entry inh, Shiga toxin inh, Cycloheximide cs)
COCCn1c(C)cc(C(=O)COC(=O)c2ccc(NC(=O)CC#N)cc2)c1C	MARV entry inh inconclusive, Shiga toxin inh 73, Cycloheximide cs 40
COc1cc(C2C3=C(CCCC3=O)Nc3[nH]n(-c4ccccc4)c(=O)c32)ccc1OC(C)=O (stereo not given)	Lassa entry inh inconclusive
FC(F)(F)c1ccc2c(c1)N1CCCC1CN2 (stereo not given)	MARV entry inh inconclusive
CCOC(=O)c1nc2ccccc2c(=O)[nH]1	Shiga toxin inh 54.3, Cycloheximide cs 36.6
CC1CCCC(NC(=O)COC(=O)c2ccccc2[N+](=O)[O-])C1C (stereo not given)	Shiga toxin inh 83.5, Cycloheximide cs 30.3
CCCCCc1nc2sc3c(c2c(=O)n1NC(=O)c1ccc([N+](=O)[O-])cc1)CC(C)(C)OC3	MARV entry inh inconclusive, Lassa entry inh inconclusive
CC1CCCN(C(=O)CNS(=O)(=O)c2cccs2)C1 (stereo not given)	Cycloheximide cs 27.0
O=C(Nc1ccc(Cl)c(Cl)c1)Nc1ccon1	MARV entry inh inconclusive, Lassa entry inh inconclusive, Cycloheximide cs 18
CCOC(=O)CCc1c(C)c2ccc(O)cc2oc1=O	MARV entry inh inconclusive, Cycloheximide cs 13.2
CC(=O)c1c(C)[nH]c(C(=O)Nc2ccc3c(c2)OCCO3)c1C	MARV entry inh inconclusive, Shiga toxin inh 99, Lassa entry inh inconclusive, Cycloheximide cs 38
Cc1ccccc1Cn1nnc(C(=O)Nc2cccc(C)c2C)c1N	Cycloheximide cs 30
Cc1cc(N2C(=O)c3ccc(C(=O)Nc4ccc(CC(=O)O)cc4)cc3C2=O)no1	none
COc1ccc(/C=C2/CSC/C(=C/c3ccc(OC)c(OC)c3)C2=O)cc1OC	MARV entry inh 3.5µM, Lassa entry inh 3.2µM (no result: Shiga toxin inh, Cycloheximide cs)
Cc1c(Cl)cccc1NC(=S)N1CCCN(Cc2ccccc2F)C1	MARV entry inh 10µM, Lassa entry inh inconclusive
Cc1cc(N/C(=N/S(=O)(=O)c2cc(F)ccc2F)c2ccccc2)n(-c2ccccc2)n1	Lassa entry inh inconclusive, Cycloheximide cs 15
CC(CCN1CCCc2nc(C)c(C)cc21)=NOC[C@@H](O)[C@H]1O[C@@H]2OC(C)(C)O[C@H]2[C@@H]1O	Lassa entry inh inconclusive (no result: Shiga toxin inh, Cycloheximide cs)
